Data on 54 compounds can be found in ChEMBL document CHEMBL4513216, “Probing the Open Global Health Chemical Diversity Library for Multistage-Active Starting Points for Next-Generation Antimalarials” (ACS Infect Dis, 2020).

Structures are written as SMILES. Hit rate of the full screen: of about 69,000 compounds, about 8,600 (12%) showed an effect of 50% or more. This excerpt belongs to a sample that is enriched for strong results.

The subject of the experiment is Plasmodium berghei. As to the kind of experiment: Screen against P. berghei liver stage (PbLuc), transformed with Luciferase, at 10uM. The conditions noted are these: tested at 10 uM. In kind it is functional, HepG2.
As to `CCc1cnc(CN(C)C(=O)NC2CCN(C)C2=O)s1` (centres undefined), the INHIBITION is reported as 68.2%.

`CC(=O)Nc1nc(C(=O)N2CCCC(n3nc(C)cc3C)C2)cs1` (centres undefined): the INHIBITION worked out at 57.8%.

Regarding `CN1CCN(S(=O)(=O)c2cccc(F)c2)Cc2cccnc21`, the INHIBITION stood at 65.7%.

With `O=c1c(NCCNCCO)c(N2CCN(c3ccc(F)cc3)CC2)c1=O`, the INHIBITION was 23%.

Take `COc1ccc(CN2CC[C@@H](O)[C@@H]2Cc2cnn(C)c2)cc1`: the INHIBITION is 33.4%.

Turning to `Cc1noc(C)c1CN1C(=O)[C@@H]2CC[C@H]1CN(Cc1cccc(O)c1)C2`, the INHIBITION is recorded as -77.6%.

Turning to `Cc1cc(C)n(CC2CCCN2C(=O)c2cnc3n[nH]c(C)c3c2)n1` (centres undefined), the INHIBITION came to 13.6%.

Regarding `CSc1cccc(CN2CCn3nc(CNC(C)=O)cc3C2)c1`, the INHIBITION was 8.38%.

`CCn1c(Cn2cncn2)nnc1C1CCN(Cc2cccnc2)CC1`: the INHIBITION was -50.8%.

For `CCc1nc(C2CCCN2CCn2cncn2)no1` (centres undefined), the INHIBITION is recorded as 16.7%.

On to `Cc1nc(C2CCN(C)CC2)cc(N2CCOc3ccc(Cl)cc3C2)n1`, for which the INHIBITION came to 94.3%.

With `CN(CCOc1ccc(C#N)cc1)CC1CC1`, the INHIBITION was determined as -24.7%.

For `CC(NC(=O)NCc1ccc(Cl)cc1)c1ccccn1` (centres undefined), the INHIBITION amounted to 13.5%.

Regarding `Nc1nnc(CCNc2ncnc3c2CCN(C(=O)C2CC2)C3)s1`, the INHIBITION was -10.2%.

With `CC(C)NC(=O)CN1CCCNCC1`, the INHIBITION was 3.77%.

Turning to `O=C(O)c1cc(-c2cncnc2)cc(S(=O)(=O)N2CCCCCC2)c1`, the INHIBITION is reported as -8%.

`Cc1ccc(-c2nc(CN3CCn4c(C)nnc4C3)cs2)o1`: the INHIBITION is given as -31.8%.

Take `Cc1ccc(C(=O)N2CCC3(CC2)CN(c2ccccn2)CCO3)cc1`: the INHIBITION is 49.7%.

On to `Cc1nc(N)cc(C2CCN2CCC(N)=O)n1` (centres undefined), for which the INHIBITION is -4.87%.

Regarding `CCS(=O)(=O)N1CCC(NC(=O)c2cc3ccccc3cc2O)CC1`, the INHIBITION is given as 80.55%.

In the case of `C[C@H]1C[C@H]2CN(C(=O)CC3CC3)CC[C@H]2O1`, the INHIBITION was 1.94%.

Regarding `COc1ccccc1CC(C)CC(=O)O` (centres undefined), the INHIBITION is recorded as 29.3%.

As for `CC(C)OC(=O)CNC(=O)Nc1ccc(-c2nc(C(C)C)no2)cc1`, the INHIBITION is -17.8%.

Consider `Cc1ccc(NCCCNC(=O)C2CCCN(Cc3ccco3)C2)nc1` (centres undefined), for which the INHIBITION is on record as 75.1%.

In the case of `CN(C)c1nccc(N2CCO[C@H]3CN(Cc4ccsc4)C[C@H]32)n1`, the INHIBITION turned out to be 65.1%.

As for `Cc1cc(NCCNc2ncccc2C)n2nc(C)cc2n1`, the INHIBITION stood at 16%.

Consider `CC(C)C1CCCN1CCCc1nc(-c2cccs2)no1` (centres undefined), for which the INHIBITION came out at -4.94%.

For the compound `O=C(COCC1CCCO1)N(Cc1cccnc1)c1ccc(F)cc1` (centres undefined), the INHIBITION is recorded as 53.3%.

For the compound `CCN(C(=O)C(C)S(=O)(=O)Cc1nc(C)no1)c1ccccc1` (centres undefined), the INHIBITION is 26.9%.

Take `O=C(NC[C@]12COC[C@H]1CN(Cc1nccs1)C2)N1CCCC1`: the INHIBITION was -20.5%.

For `O=C(NCCOc1ccc2c(c1)OCO2)C1CC(=O)N(C2CC2)C1` (centres undefined), the INHIBITION is on record as 31.9%.

Take `Cc1nc(CN2CCOCC3(CCCN(c4cnccn4)C3)C2)cs1` (centres undefined): the INHIBITION was determined as 15.4%.

Take `O=C(c1cnccn1)N1C[C@H]2CC[C@@H](C1)N(C(=O)Cc1ccsc1)C2`: the INHIBITION is 28.5%.

As for `Nc1nc2c(c(NC(=O)Nc3ccc(Cl)c(Cl)c3)n1)CCCC2`, the INHIBITION came to -10.3%.

`Fc1ccc(COCC2CCN(Cc3ccccn3)CC2)cc1`: the INHIBITION is -56.4%.

Consider `Cc1nnc(SCc2ccccn2)s1`, for which the INHIBITION came to 44.1%.

Take `Cc1ccc(C(=O)N2C[C@@H]3CCCO[C@@H]3[C@H](N3CCCC3)C2)cn1`: the INHIBITION was 30.5%.

As for `CS(=O)(=O)N1C[C@H]2CCCN(Cc3nccs3)[C@H]2C1`, the INHIBITION is listed as 33.4%.

In the case of `CCn1c(CC2CCNCC2)nn(Cc2ccc(C(=O)NC)o2)c1=O`, the INHIBITION is reported as 44.8%.

In the case of `CC(C)(NC(=O)Cc1ccccc1F)C(=O)O`, the INHIBITION is -16%.

For the compound `CN(Cc1nnc2n1CCC2)S(=O)(=O)c1cc(Br)ccc1Br`, the INHIBITION was 30.9%.

`COC(=O)c1cccc(C(=O)NCc2ccc(C)o2)n1`: the INHIBITION is 39.1%.

In the case of `CCN1CCN(C(=O)c2cnc3c(cnn3C3CCCC3)c2)CC1`, the INHIBITION turned out to be 19.2%.

Regarding `O=C(NCc1cnc2n1CCN(Cc1nccs1)CC2)C1CCC1`, the INHIBITION stood at 30.3%.

`CCc1nc(CN2CCCN(C(=O)COCC3CC3)CC2)cs1`: the INHIBITION amounted to 54.3%.

On to `CN1CCN(Cc2cnc3n2CCN(C(=O)c2cnccn2)C3)CC1`, for which the INHIBITION was 20.6%.

On to `CCNC(=O)N1CCC(Nc2nccc(NCC)n2)CC1`, for which the INHIBITION was 20.4%.

Take `COC1COC2(CCN(C(=O)c3cocn3)CC2)C1` (centres undefined): the INHIBITION is listed as 39.4%.

As for `COCCNC(=O)C1(Cc2ccccc2-c2ccncc2)CCOCC1`, the INHIBITION turned out to be 40%.

As to `CS(=O)(=O)N1C[C@H]2CC[C@@H](C1)N(C(=O)Cn1nc3ccccc3n1)C2`, the INHIBITION is 21.7%.

Turning to `O=S(=O)(c1cccs1)N1CC[C@@H](O)[C@@H]1Cc1ccncc1`, the INHIBITION is 71.9%.

As for `CC(Nc1ccc(C(F)(F)F)cc1C#N)c1cccc(S(N)(=O)=O)c1` (centres undefined), the INHIBITION was 28.6%.

On to `Cc1cc(C)nc(N2CCC(c3c(C(N)=O)sc4ccccc34)C2)n1` (centres undefined), for which the INHIBITION turned out to be -14.2%.

Turning to `Cc1nc(C)n(CCC(=O)N2CCc3ncc(Cl)cc3C2)n1`, the INHIBITION worked out at 24.4%.
